Results reported in PubChem BioAssay AID463195 (Sanford-Burnham Center for Chemical Genomics, 2010).
In all, about 330,000 compounds went through this assay and about 4,600 (1.4%) were called active. The list comes from a sample in which actives are over-represented; it also holds similar structures and randomly drawn compounds. Unmarked numbers belong to inactive results.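 Rule for the calls: active = inhibition of 40% or more at the single tested concentration; inactive = the rest.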

Assay: wild-type TIM10 yeast growth inhibition – luminescence, uHTS, counter-screen for tim10-1 yeast inhibitor project, primary screen (AID 463195);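 note: wild-type TIM10 isogenic control strain grown at permissive 25 °C; 0% = DMSO yeast wells and 100% = minimal medium wells without yeast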
Settings: S. cerevisiae TIM10 strain growth, BacTiter-Glo luminescence, 24 h; at 10 µM; active compounds read high

Going from `O=C(CNC(=O)c1cccs1)N/N=C/c1cccc(Br)c1` to `O=C(N/N=C/c1cccc(Br)c1)c1ccc(N2CCCC2=O)cc1`, the inhibition falls from 18.4% to 12%.

Compared with `CC(C)(C)OC(=O)C[C@@H]1C/C=C\C[C@@H](CC(=O)NCCO)C(=O)N[C@H](Cc2c[nH]c3ccccc23)COC1=O`, `CCN(C(=O)COC(=O)CCOc1cccc(C)c1)c1c(N)n(Cc2ccccc2)c(=O)[nH]c1=O` is higher in inhibition: -3.29% for the first, -2.83% for the second.

Compared with `CC(C)CCn1cnc2c1c(=O)n(CC(=O)NC(N)=O)c(=O)n2Cc1ccccc1`, `COc1ccccc1OCCC(=O)OCC(=O)NCc1ccccc1` is higher in inhibition: 2.63% for the first, 9.81% for the second.

Going from `COc1cc(C(=O)NN(CCC#N)C2=NS(=O)(=O)c3ccccc32)cc(OC)c1OC` to `COc1cccc(NC(=O)COC(=O)CCOc2ccccc2OC)c1`, the inhibition rises from 8.55% to 30%.

Compared with `Cc1nc(NNC(=O)c2ccccc2)cc(-c2ccccc2)n1`, `CC(=O)c1c(Nc2ccccc2)sc(C(=O)c2ccccc2)c1C` is lower in inhibition: 10.7% for the first, -7.77% for the second.

Going from `Nc1ccc(-c2nnc(-c3ccccc3)o2)cc1` to `Cc1nnc(SCc2ccc(C(=O)c3ccc(Cl)cc3)o2)n1-c1ccccc1`, the inhibition falls from 8.79% to 7.12%.

First: CC1=NNC(=O)C1Cc1c(Cl)cccc1Cl (centres undefined)
Second: NC(=S)Nc1c(Cl)cccc1Cl
The inhibition of the first is higher: 13.4% for the first, -2.06% for the second.

Compared with `COc1ccc(N2C(=O)C(CC(=O)Nc3ccc(F)cc3)N(CCc3cccs3)C2=O)cc1` (centres undefined), `COc1ccc(C(=O)CCC(=O)Nc2ccc(Cl)cc2)cc1` is lower in inhibition: 27.1% for the first, -25.2% for the second.

First: CCc1ccccc1NC1c2ccccc2C(=O)N1c1cccnc1 (centres undefined)
Second: CC(=O)C1=C(O)C(=O)N(c2cccnc2)C1c1ccc([N+](=O)[O-])cc1 (centres undefined)
The inhibition of the first is higher: -1.26% for the first, -3.83% for the second.

Going from `COc1ccc(-c2c(C)cc3oc(=O)cc(-c4ccccc4)c3c2C)cc1C=O` to `COc1cccc(-n2cc3c(c2-c2ccccc2)c(=O)n(C)c(=O)n3C)c1`, the inhibition rises from -23.6% to -0.343%.

Compared with `COc1ccccc1C1=Nc2cccc3cccc(c23)N1`, `Fc1ccccc1N=C1Nc2cccc3cccc1c23` is lower in inhibition: 8.32% for the first, 5.3% for the second.

Compared with `CCO/C=C1\C(=O)N(c2ccc(OCC)cc2)C(=O)c2ccccc21`, `CCOc1ccccc1Oc1cn[nH]c1-c1ccc(OC)cc1O` is lower in inhibition: 1.43% for the first, -79.8% for the second.

Compared with `CSc1ccccc1NC(=O)COC(=O)CCCOc1ccc(C)cc1`, `CCN(CC(=O)Nc1ccc(OC)cc1)C(=O)CSCc1ccc(C)cc1` is lower in inhibition: -8.29% for the first, -9.01% for the second.

Compared with `Cc1cccc(OCc2nnc(SCc3nc4cc(C(F)(F)F)ccc4c(=O)[nH]3)o2)c1`, `Cc1ccc(-c2noc(CSc3nnc(-c4cccs4)n3C)n2)cc1` is lower in inhibition: 23% for the first, 12.3% for the second.

First: Cc1ccccc1OCC(=O)Nc1ccc(S(=O)(=O)N2CCOCC2)cc1
Second: Cc1ccccc1OCC(=O)Nc1ccc2c(c1)ncn2C
The inhibition of the first is higher: 18.7% for the first, 2.51% for the second.

Going from `CCC(C)N(C(=O)Cn1nc(C)c([N+](=O)[O-])c1C)C1CCS(=O)(=O)C1` (centres undefined) to `CCN(CC(=O)NC(C)C)C(=O)c1cc(S(=O)(=O)N2CCCCC2)ccc1N1CCCCC1`, the inhibition falls from 2.63% to -4.18%.

First: CCN(CC(=O)Nc1ccc2c(c1)OCCO2)Cc1cc(=O)oc2cc(C)c(C)cc12
Second: Cc1cc2oc(=O)cc(CN3CCN(S(=O)(=O)c4cccs4)CC3)c2cc1C(C)C
The inhibition of the first is higher: 2.82% for the first, -1.14% for the second.

Going from `Cn1nnc2cc(C(=O)NCCC3=CCCCC3)ccc21` to `COc1ccc(CCNC(=O)c2cnc(Cl)c(Cl)c2)cc1`, the inhibition falls from 9.76% to -23.1%.

Going from `Cc1cccc(-c2nc3ccc(C(=O)NCCN4CCN(C)CC4)cc3nc2-c2cccc(C)c2)c1` to `C=CCn1c(C2CC(=O)N(c3ccc(C)cc3)C2)nc2ccccc21` (centres undefined), the inhibition falls from 11.7% to 0.772%.

Compared with `O=C(NCc1cccnc1)c1cnc2ccccc2n1`, `CN(C(=O)c1ccccn1)c1nnc(-c2ccccn2)s1` is lower in inhibition: 3.89% for the first, 1.41% for the second.

First: O=C(O)Cc1csc(NC(=O)CSc2nnnn2-c2ccc(O)cc2)n1
Second: Cn1cccc1Cc1nnc(SCC(=O)NCCc2ccccc2)n1-c1ccc(F)cc1
The inhibition of the first is lower: -3.77% for the first, 10.2% for the second.

Going from `CS(=O)(=O)N(CC(=O)Nc1ccc(Cl)c(Cl)c1)C1CCCCC1` to `O=C(CCCN1C(=O)CCC1=O)Nc1ccc(Cl)c(C(F)(F)F)c1`, the inhibition falls from 27.6% to -0.757%.

Compared with `COc1cccc(NC(=O)C(=O)c2cn(CC(=O)N3CCOCC3)c3ccccc23)c1`, `COc1ccc2oc(=O)cc(CN3CCOCC3)c2c1` is lower in inhibition: 11.5% for the first, -8.83% for the second.

Going from `COc1cccc(C(C(=O)NC2CCCC2)N(C(=O)c2ccco2)c2cccc(C(C)=O)c2)c1OC` (centres undefined) to `O=C(NCc1ccccc1)C(c1ccco1)N(C(=O)c1csnn1)c1ccccc1F` (centres undefined), the inhibition falls from 11.8% to 5.22%.

Going from `CCOC(=O)NC(=O)/C(C#N)=C\c1ccccc1` to `O=C1CCN(C(=O)Nc2ccccc2)N1`, the inhibition falls from 15.6% to -12.2%.

First: O=C(/C=C/c1c(F)cccc1Cl)Nc1nn[nH]n1
Second: Cc1cc(C)nc(NS(=O)(=O)c2ccc(N/C=C\C(=O)c3cccs3)cc2)n1
The inhibition of the first is higher: 0.073% for the first, -1.27% for the second.

Compared with `COc1ccc(Nc2ccc([N+](=O)[O-])cn2)cn1`, `O=C1Nc2ccc([N+](=O)[O-])cc2C1=Nc1cccc(CO)c1` is higher in inhibition: 1.7% for the first, 8.6% for the second.

First: CCCCn1nc(C(=O)Nc2ccc(S(=O)(=O)Nc3ncccn3)cc2)c2ccccc2c1=O
Second: O=C(N/N=C/c1cccnc1)c1ccc(NC(=O)c2ccc(F)cc2)cc1
The inhibition of the first is higher: 6.41% for the first, -13.1% for the second.

Going from `Cc1ccc(CN(N=Nc2nonc2N)c2nonc2N)c(C)c1` to `Cc1ccc(Nc2nc(CSc3nnc(-c4ccncc4)n3-c3ccccc3C)cs2)cc1`, the inhibition falls from 36.7% to 19.6%.

Going from `CCCOCC(O)CC(CC)C(=O)NNC(=S)Nc1ccccc1` (centres undefined) to `CCOc1ccc(C(CC(=O)O)n2cnnn2)cc1OC` (centres undefined), the inhibition falls from 7.95% to -1.38%.

Going from `CCC12CN3CC(CC)(CN(C1)C31C(=O)N(C)c3ccc(C)cc31)C2=O` (centres undefined) to `CCN(CC)CCNC(=O)c1sc2ncn(CC(=O)Nc3ccc(C)c(Cl)c3)c(=O)c2c1C`, the inhibition falls from -4.81% to -10.3%.

First: Cc1cc(/C=C(/C#N)C(=O)Nc2ccc(Cl)cc2)c(C)n1-c1cccnc1
Second: Cc1ccc2c(N)c(C(=O)c3ccccc3)sc2n1
The inhibition of the first is lower: -8.09% for the first, 36.2% for the second.

First: NC(=O)C(Cc1ccccc1)NC(=O)C12CC3CC(CC(C3)C1)C2 (centres undefined)
Second: CCO[C@@H]1OC(C(N)=O)=C[C@H](c2ccc(Br)cc2)[C@H]1CCCO
The inhibition of the first is higher: 16.3% for the first, -4.73% for the second.

Going from `Cn1c(SCc2ccc(F)cc2)nnc1-c1ccncc1` to `CCn1c(SCC(=O)NC2CC2)nnc1-c1ccncc1`, the inhibition rises from -15.7% to -12.4%.

Compared with `COc1ccc(-c2cn[nH]c2-c2ccc(OC)cc2)cc1`, `COc1ccc(-c2cc3nc(C)c(CCC(=O)NC(C)CCc4ccco4)c(C)n3n2)c(OC)c1` (centres undefined) is lower in inhibition: 35% for the first, 23.7% for the second.

First: CCc1nc2sc(C(=O)O)c(N)c2c2c1CCCC2
Second: COC(=O)c1c(NC(=O)CCN2CCOCC2)sc2c1CCCC2
The inhibition of the first is lower: -94.9% for the first, 9.98% for the second.

Going from `Cc1nnc(SC(C(=O)Nc2cc(Cl)cc(Cl)c2)c2ccccc2)[nH]c1=O` (centres undefined) to `COC(=O)c1c(NC(=O)C2CC(C)=C(C)CC2C(=O)O)sc2c1CCCCC2` (centres undefined), the inhibition rises from 14.3% to 20.6%.

Molecule `CC(C)CCNC(=O)C1CCC(CNc2c(N3CCC(C)CC3)c(=O)c2=O)CC1` (centres undefined) has an inhibition of 2.16%.

For `O=C(N/N=C\c1cccc(Br)c1)c1ccccc1-n1cccc1`, the inhibition was 51.9% (active).
With `Nc1cccc(-c2cc(-c3ccccc3)nc(-c3cccc(N)c3)n2)c1` the inhibition was 44.2% (active).
In the case of `O=C1[C@@H](c2ccccc2)[C@@H](c2ccccc2)N1c1cccnc1`, the inhibition is reported as 63.5% (active).
With `c1ccc(C2=Nc3cccc4cccc(c34)N2)cc1` the inhibition was 42.2% (active).
For `COc1cc([N+](=O)[O-])ccc1NC(=O)COC(=O)CCOc1ccc(C)cc1`, the inhibition was 49% (active).
In the case of `Cc1ccccc1OCC(=O)Nc1ccc(N2CCN(C(=O)C(C)C)CC2)c(Cl)c1`, the inhibition is reported as 65.5% (active).
In the case of `C=CCNC(=O)c1ccc2c3n(nc2c1)-c1ccc(C)cc1CO3`, the inhibition is reported as 47% (active).
With `O=C(CC(O)(C(F)(F)F)C(F)(F)F)Nc1ccc(Cl)c(Cl)c1` the inhibition was 88.8% (active).
For `CNC(=O)/C(C#N)=C/c1c(F)cccc1Cl`, the inhibition was 59.2% (active).
With `COc1ccc(NC(=O)/C(Cl)=C(/Cl)S(=O)Cc2ccc(C)cc2)cn1` (centres undefined) the inhibition was 57.6% (active).
In the case of `COc1ccc(CS(=O)/C(Cl)=C(/Cl)C(=O)Nc2ccc(OC)nc2)cc1` (centres undefined), the inhibition is reported as 88.3% (active).
For `N#C/C(=C\c1cccnc1)C(=O)Nc1ccc(SC(F)F)cc1`, the inhibition was 45.6% (active).
With `COc1ccc2c(CN3CCN(S(=O)(=O)c4cccs4)CC3)cc(=O)oc2c1` the inhibition was 52.4% (active).
In the case of `Cc1ccc(-c2noc(CSc3nnc(-c4ccncc4)n3-c3ccc(F)cc3)n2)cc1`, the inhibition is reported as 46.2% (active).
With `Fc1ccc(-n2c(Cc3ccccc3)nnc2SCc2nc(-c3ccc(Cl)cc3)no2)cc1` the inhibition was 41% (active).
With `COc1ccc(Oc2cn[nH]c2-c2ccc(OC)cc2O)cc1` the inhibition was 45.7% (active).
With `CN(C)c1ccnc2sc(C(=O)c3ccccc3)c(N)c12` the inhibition was 40.4% (active).
For `Cc1nc2sc(C(=O)c3ccccc3)c(N)c2c2c1CCCC2`, the inhibition was 41.5% (active).
With `COC(=O)c1c(NC(=O)CSc2nncs2)sc2c1CCCCC2` the inhibition was 43.7% (active).
